For ten compounds, Potency and outcome results are on record in PubChem BioAssay (NCATS).

Assay [1] concerns Zika virus NS2B-NS3 protease (linked construct). Description: Primary screen NINDS Rhodamine qHTS for Zika virus inhibitors (AID 1347160). Note: nearly all actives have a fitted effect of over 55% in size. Note: potency is the fitted concentration of half-maximal effect. The method in brief:
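Purified linked NS2B-NS3 protease (NS2B hydrophilic domain joined to NS3 protease by flexible linker), 25 nM in 10 mM Tris-HCl pH 8.0, 0.01% Tween 20. Compounds titrated, 15 min preincubation at room temperature; 1.5 microM Rhodamine110 substrate, FITC fluorescence change over 15 min.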

The nature of assay [2]: OV-KATE Cancer Cell Toxicity qHTS against the NCATS CANVASS Library (AID 1347345). Note: potency is the fitted concentration of half-maximal effect. The method in brief: (§1)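 Viability read-out: CellTiter-Glo luminescence after 72 h compound exposure at 37 °C/5% CO2. Cells plated at 1000/well, 4 h pre-incubation; 11-point titration. Bortezomib served as control.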
(In qHTS, concentration-response curves come from the screen itself.)

A short description of assay [3]: HPAF-II Cancer Cell Toxicity qHTS against the NCATS CANVASS Library (AID 1347346). Note: nearly all actives have a fitted effect of over 55% in size. Note: potency is the fitted concentration of half-maximal effect. The method in brief:
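HPAF-II cells were seeded at 1000 cells/well, allowed to settle for 4 h at 37 degrees C, then exposed to compounds in an 11-point series for 72 h. Viability was read by CellTiter-Glo luminescence.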

Assay [4] can be described thus: OV-SAHO Cancer Cell Toxicity qHTS against the NCATS CANVASS Library (AID 1347348). Note: nearly all actives have a fitted effect of over 55% in size. Note: potency is the fitted concentration of half-maximal effect. The method in brief: as §1
Assay [5] can be described thus: Panc-1005 Cancer Cell Toxicity qHTS against the NCATS CANVASS Library (AID 1347349). Note: nearly all actives have a fitted effect of over 60% in size. Note: potency is the fitted concentration of half-maximal effect. The method in brief:
as §1

A short description of assay [6]: COV-362 Cancer Cell Toxicity qHTS against the NCATS CANVASS Library (AID 1347352). Note: potency is the fitted concentration of half-maximal effect. An outline of the steps: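 Cells were seeded at 1000 per well and allowed to settle 4 hours at 37 degrees C before pin transfer of compounds as an 11-point series. Viability was read by CellTiter-Glo luminescence after 72 hours' exposure.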
A short description of assay [7]: A2780 Cisplatin Sensitive Ovarian Cancer Cell Toxicity qHTS against the NCATS CANVASS Library (AID 1347353). Note: nearly all actives have a fitted effect of over 60% in size. Note: potency is the fitted concentration of half-maximal effect. An outline of the steps:
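A2780 cisplatin-sensitive cells (750 per well) were seeded, left 4 h at 37 °C, then pin-dosed in an 11-point series. After 72 h at 37 °C/5% CO2, viability was measured as ATPLite luminescence.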

Assay [8] can be described thus: HPAF-II 24hr Apoptosis Induction qHTS against the NCATS CANVASS Library (AID 1347356). An outline of the steps:
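HPAF-II cells (500/well) in DMEM + 10% FBS were treated with an 11-point compound series for 24 hours at 37 degrees C. Caspase-3/7 activity was then read by Caspase-Glo DEVD luminescence after 15 min.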

Assay [9] is described as follows: HPAF-II 12hr Apoptosis Induction qHTS against the NCATS CANVASS Library (AID 1347358). An outline of the steps: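 HPAF-II cells (500/well, DMEM + 10% FBS) were exposed to compounds for 12 hours at 37 degrees C. Caspase-3/7 activity was then read by Caspase-Glo 3/7 luminescence after 15 min at room temperature.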
The nature of assay [10]: HEK293 24hr Apoptosis Induction qHTS against the NCATS CANVASS Library (AID 1347359). Note: potency is the fitted concentration of half-maximal effect. An outline of the steps: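 HEK293 cells, 500 per well, exposed to an 11-point compound series for 24 hours at 37 degrees C. Caspase 3/7 activity read by Caspase-Glo luminescence (DEVD substrate) after 15 min at room temperature.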
The nature of assay [11]: HPAF-II 18hr Apoptosis Induction qHTS against the NCATS CANVASS Library (AID 1347360). The method in brief:
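HPAF-II cells at 500/well were exposed for 18 h at 37 C to an 11-point compound series. Caspase-3/7 activity was read by Caspase-Glo luminescence after 15 min at RT.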

In assay [12] the target is Luciferin 4-monooxygenase (Photinus pyralis) (UniProt P08659). Description: Firefly luciferase counterscreen qHTS: Assay Interference Panel against the NCATS CANVASS Library (AID 1347363). Note: series mostly up to about 57 µM. The method in brief:
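Purified P. pyralis luciferase (0.04 ug/mL, 4x reagent) added to Tris-acetate buffer with 0.013 mM D-luciferin, 0.013 mM ATP and 13.3 mM Mg-acetate; compounds preincubated 15 min, then luminescence read after 5 min, RT.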

The nature of assay [13]: qHTS for ATAD5 Agonist screened against the NCATS CANVASS Library (AID 1347367).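 Note: luciferase reporter driven by ATAD5 which rises upon DNA damage.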 Note: potency is the fitted concentration of half-maximal effect. An outline of the steps:
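Luciferase reporter under ATAD5 control, stably integrated in HEK293T cells (2000/well). Compounds (11 points) incubated 16 h at 37C; viability read first by CellTiter-Fluor, then luminescence reporting ATAD5 activation. MMS positive control.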

The nature of assay [14]: MCF7 Cancer Cell Toxicity qHTS against the NCATS CANVASS Library (AID 1347369). Note: potency is the fitted concentration of half-maximal effect. An outline of the steps: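 MCF7 cells (500/well) were exposed 72 h at 37 °C to compounds in an 11-point series. Viability was read as ATP content by CellTiterGlo luminescence.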
Assay [15] is described as follows: J3T Cancer Cell Toxicity qHTS against the NCATS CANVASS Library (AID 1347371). Note: potency is the fitted concentration of half-maximal effect. An outline of the steps:
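J3T dog glioma cells (500 cells/well) were exposed to compounds in an 11-point series for 72 hr at 37C, 5% CO2. Cytotoxicity was read as ATP content by CellTiterGlo luminescence.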

A short description of assay [16]: qHTS for Inflammasome Signaling Inhibitors: IL-1-beta AlphaLISA screen against the NCATS CANVASS Library (AID 1347379).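 For Potency: secreted IL-1B measured as AlphaLISA emission at 615 nm; potency is the fitted concentration of half-maximal effect.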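 Note: human THP-1 cells primed with LPS then triggered with ATP.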 The method in brief:
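Human THP-1 cells were pretreated 1 hr at 37 °C with compounds (up to 57.5 uM final), then stimulated with LPS (250 ng/mL final) and ATP (1.25 mM final). Secreted IL-1B was read by AlphaLISA after 16 hr.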

Records with an inconclusive call do not appear. Calls of active or inactive are those of the source. Calls come from the whole dose curve; as a rule, active = well fitted curve in the direction sought with a large enough effect; inconclusive = small, poorly fitted or top-dose-only effect, or another doubt; inactive = no such curve, though single readings can be large; an effect the other way counts as inactive or inconclusive.

Sequence of Luciferin 4-monooxygenase (Photinus pyralis) (P08659 whole entry, looked up): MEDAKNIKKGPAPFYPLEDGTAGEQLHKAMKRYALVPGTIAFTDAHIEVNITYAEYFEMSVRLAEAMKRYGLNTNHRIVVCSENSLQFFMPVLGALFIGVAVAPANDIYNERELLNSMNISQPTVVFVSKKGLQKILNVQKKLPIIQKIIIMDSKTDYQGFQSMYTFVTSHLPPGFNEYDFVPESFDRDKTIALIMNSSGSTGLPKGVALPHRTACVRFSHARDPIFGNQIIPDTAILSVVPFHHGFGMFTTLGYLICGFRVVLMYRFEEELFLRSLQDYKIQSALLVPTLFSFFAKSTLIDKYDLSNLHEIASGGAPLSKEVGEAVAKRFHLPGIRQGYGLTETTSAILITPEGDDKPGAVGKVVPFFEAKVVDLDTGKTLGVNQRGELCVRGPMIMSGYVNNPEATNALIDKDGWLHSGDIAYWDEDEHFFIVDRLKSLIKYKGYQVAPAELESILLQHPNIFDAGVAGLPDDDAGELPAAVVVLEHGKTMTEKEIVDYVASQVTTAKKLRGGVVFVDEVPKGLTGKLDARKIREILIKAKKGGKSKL

For `C[C@@H]1C[C@H]2C[C@]3(CCCCN3C)[C@@H]3C[C@H]2[C@H](C1)N(C)C3`, the Potency entry in [1], in assay [2], in [3], in assay [4], in [5] and in assay [6] was “inactive” throughout. Besides, the Potency entry in [7], in assay [9], in [10], in assay [11], in assay [12] and in assay [13] was “inactive” each time. In addition, the Potency result in assay [14], in [15] and in assay [16] was “inactive” throughout. In addition, in assay [8], the call was inactive.
For `CC1(C)CC[C@]2(C(=O)O)CC[C@]3(C)C(=CC[C@@H]4[C@@]5(C)C[C@@H](O)[C@H](O)C(C)(C)[C@@H]5CC[C@]43C)[C@@H]2C1`, the Potency in assay [1] was 19.6 µM (active). Moreover, the Potency result in assay [2], in assay [3], in [6], in [9], in [10] and in assay [11] was “inactive” throughout. The Potency entry in assay [12], in [13], in assay [14], in assay [15] and in assay [16] was “inactive” throughout. The outcome in assay [8] was inactive.
With `CO[C@@H]1C[C@@H](C[C@H]2CC[C@H](C)[C@H]([C@@H](C)C(=O)O)O2)O[C@]2(O[C@](C)([C@H]3CC[C@@](C)([C@@H]4O[C@@H]([C@H]5O[C@](C)(O)[C@H](C)C[C@@H]5C)C[C@@H]4C)O3)C[C@H]2C)[C@@H]1C`, the Potency in [1] is 11 µM (active); in [2], 4.72 µM (active); in assay [3], 9.43 µM (active); in [4], 0.0941 µM (active); in assay [5], 3.75 µM (active); in [6] it was 4.72 µM (active). For the same compound, the Potency in assay [7] was 0.0372 µM (active); in assay [14], 14.7 µM (active); in assay [15], 0.118 µM (active); in [16], 5.44 µM (active). Moreover, the call in [8] was inactive. Also, the Potency entry in assay [9], in [10], in assay [11], in assay [12] and in [13] was “inactive” in each case.
Consider `C/C=C/C=C/C1(O)C2C=C3C(=O)CC45C(=O)C(O)=C(C)C(=O)C4C1C1(C(=O)C(O)=C(C)C(=O)C351)C2C` (stereo not drawn), for which the Potency in [1] was 39.2 µM (active). Also, the Potency entry in [2], in assay [3], in assay [4], in assay [5], in assay [6] and in assay [7] was “inactive” throughout. For the same compound, the Potency entry in assay [9], in [10], in assay [11], in assay [12], in [13] and in [14] was “inactive” each time. Also, the Potency result in assay [15] and in assay [16] was “inactive” throughout. Besides, in assay [8], the call was inactive.
For `CNc1ccc(Cl)cc1C(=O)OC[C@]1(C)[C@H]2CC[C@]3(C)[C@@H](C[C@@H](OC)[C@H](C)[C@H]3C3=C(O)C(=O)OC3O)[C@]2(C)CC[C@H]1O` (stereo partly drawn), in [1], the Potency is 6.21 µM (active). The Potency result in [2], in assay [3], in [4], in [5], in assay [6] and in assay [7] was “inactive” in each case. The Potency entry in assay [9], in assay [10], in assay [11], in [12], in [13] and in [14] was “inactive” in each case. Also, the Potency entry in [15] and in assay [16] was “inactive” throughout. Moreover, in assay [8], the compound was classed as inactive.
As for `C[C@@H](O)[C@H]1OC(=O)C=C2[C@]3(C)[C@H]4[C@H](OC(=O)[C@@]4(C)[C@@H](O)[C@H]4O[C@H]43)[C@H]3O[C@@]231`, the Potency result in assay [1], in [9], in [10], in assay [11] and in assay [12] was “inactive” each time. Further, the Potency in assay [2] was 3.34 µM (active); in [3], 3.35 µM (active); in assay [4], 1.33 µM (active); in assay [5], 2.11 µM (active); in assay [6], 1.88 µM (active); in assay [7], 0.833 µM (active). Besides, the Potency is 0.524 µM (active) in [13], 3.32 µM (active) in assay [15] and 12.2 µM (active) in assay [16]. Besides, the call in assay [8] was inactive.
As to `CC(O)/C=C/C1(O)C(C)(C)CC(O)CC1(C)O` (stereo not drawn), the Potency entry in assay [1], in assay [2], in [3], in [4], in assay [5] and in assay [6] was “inactive” throughout. The Potency result in [7], in [9], in [10], in assay [11], in [12] and in assay [13] was “inactive” in each case. In addition, the Potency entry in assay [14], in [15] and in assay [16] was “inactive” throughout. The outcome in [8] was inactive.
Regarding `C[C@@]12CCC[C@@](C)(C(=O)O)[C@H]1CC[C@]13C[C@H]4C[C@H](O[C@@]4(C)C1)[C@H]32`, in assay [1], the Potency is 3.92 µM (active). The Potency entry in assay [2], in [3], in [4], in assay [5], in assay [6] and in [7] was “inactive” each time. Also, the Potency entry in assay [9], in assay [10], in assay [11], in [12], in assay [13] and in assay [14] was “inactive” in each case. Moreover, the Potency result in assay [15] and in assay [16] was “inactive” throughout. The result in [8] was inactive.
As for `COc1ccc2cc(NC(=O)C3=NO[C@H]4[C@H](O)C=C[C@@H](Cl)[C@@]4(O)C3)c(=O)oc2c1OC`, the values for the Potency in assay [1] and in assay [7] were 49.3 µM (active) and 9.35 µM (active), respectively. For the same compound, the Potency entry in assay [2], in [3], in [4], in assay [5], in assay [6] and in assay [9] was “inactive” each time. Besides, the Potency result in [10], in assay [11], in [12], in assay [13], in [14] and in assay [15] was “inactive” throughout. Further, in assay [16], the Potency entry is “inactive”. Besides, in assay [8], the outcome was inactive.
Take `CCCCCCCCCCCCCCC[C@H](O)C[C@@H](O)C[C@@H](O)C[C@@H](O)C[C@@H](O)C[C@H]1CC=CC(=O)O1`: the Potency in assay [1] is 44 µM (active); in [2], 2.11 µM (active); in assay [3] it was 4.21 µM (active); in assay [4], 1.49 µM (active); in assay [5] it was 1.88 µM (active); in assay [6] it was 3.34 µM (active). For the same compound, the Potency in [7] is 0.743 µM (active); in assay [10] it was 26.4 µM (active); in [14] it was 7.39 µM (active); in assay [15], 3.72 µM (active); in [16] it was 3.06 µM (active). Also, the Potency result in [12] and in assay [13] was “inactive” throughout.
